High-throughput results as filed in PubChem BioAssay.
PME-1 inh: blocks human protein phosphatase methylesterase 1; Q9Y570; recombinant PME-1, FP-Rh probe fluorescence polarization; inhibition, % at 5.9 µM; hit rate 0.53% among 320,000;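 active means inhibition above the campaign mean of all compounds plus 3 SD, cut at about 26% in these data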;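 further: competitive labeling of PME-1 active site by serine hydrolase directed probe; 0% = PME-1 with DMSO and 100% = wells lacking PME-1 enzyme; inhibitors block probe labeling so polarization falls and inhibition rises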
LYPLA2 counter: counter-screen for PME1 inhibitors: inhibitors of human LYPLA2. hit rate 0.38% among 320,000. O95372. inhibition, % at 5.9 µM. recombinant LYPLA2, FP-Rh probe fluorescence polarization;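 active means inhibition above the screen-wide mean plus 3 SD, limit set per campaign, cut at about 26% in these data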;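 further: 0% = LYPLA2 with DMSO and 100% = wells lacking LYPLA2 enzyme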
PREPL inh: inhibits the human prolyl oligopeptidase-like enzyme; hit rate 0.68% among 320,000; recombinant PREPL, fluorescence polarization activity-based probe; inhibition, % at 5.96 µM; AID 2751; in the data active means inhibition above about 43%;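 further: 0% = enzyme with DMSO and 100% = wells lacking enzyme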
LYPLA1 counter: counter-screen for PME1 inhibitors: inhibitors of human LYPLA1 | inhibition, % at 5.9 µM | recombinant LYPLA1, FP-Rh probe fluorescence polarization | hit rate 0.16% among 320,000 | O75608;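 active means inhibition above the mean of all tested compounds plus 3 SD, set per campaign, cut at about 14% in these data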;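 further: inhibitors block serine hydrolase probe labeling of LYPLA1 so polarization falls; 0% = enzyme with DMSO and 100% = wells lacking LYPLA1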
Fam108B inh: counter-screen for RBBP9 inhibitors: inhibitors of mouse Fam108B. recombinant Fam108B, FP-Rh probe fluorescence polarization. inhibition, % at 9.51 µM. hit rate 0.33% among 300,000. AID 1947;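 active means inhibition above the screen mean inhibition plus 3 SD, computed separately per campaign, cut at about 18% in these data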;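 further: inhibitors lower polarization as less probe binds the enzyme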
Fam108b confirm: Fam108b (mouse) hydrolase inhibition, confirmation assay. shares compounds with Fam108B inh. recombinant Fam108b, FP-Rh probe fluorescence polarization. inhibition, % at 9.51 µM. hit rate 44% among 930. AID 1978;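 active means inhibition above a limit from the primary screen, the mean over all compounds plus 3 SD, cut at about 19% in these data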;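 further: 0% = median of active Fam108b wells and 100% = catalytically dead S170A mutant; inhibitors free the probe so polarization falls as inhibition rises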
Fam108b inh: mouse ABHD17B inhibition; shares compounds with Fam108B inh; recombinant Fam108b, gel-based ABPP, fluorophosphonate probe; inhibition, % at 20 µM; hit rate 44% among 260; AID 588649; in the data active means inhibition above about 40%
Numbers without * were called inactive; / = no result shown. An excerpt weighted towards active compounds, which were near 1.3% of everything screened.

SMILES | PME-1 inh | LYPLA2 counter | PREPL inh | LYPLA1 counter | Fam108B inh | Fam108b confirm | others
CCOc1ccc(OCCSc2ccc(S(=O)(=O)N3CCN(C)CC3)cn2)cc1 | 2 | 6 | 41 | 1 | / | /
Cc1cc2occ(CC(=O)N(C)CC(=O)Nc3ccccc3Cl)c2cc1C | -3 | 1 | 5 | 3 | 2 | /
CSC1=NSC2=NC(=O)/C(=C\c3coc4ccccc4c3=O)C(=N)N12 | 18 | -6 | 21 | -8 | 31* | 54* | Fam108b inh=5
Cc1ccc2c(c1)N(CC(=O)N1CCCCC1)C(=O)C(C)O2 (configuration not stated) | 6 | -4 | 3 | 2 | -6 | /
Oc1c(Br)cc(/C=N/Nc2ccc(Cl)nn2)cc1Br | 12 | 3 | 18 | 5 | 26* | -13
Cc1cccc(NC(=O)C2CCN(C(=O)c3ccccc3C)CC2)n1 | 4 | 5 | 12 | 3 | / | /
CC(=NNC(=O)c1cccc(Cl)c1)C1C(=O)c2ccccc2C1=O | / | / | / | / | / | / | Fam108b inh=0
Cc1cccc(N=Cc2nc(-c3ccccc3Br)oc2O)n1 | / | / | / | / | / | / | Fam108b inh=50*
Nc1ccc2oc(-c3ccccc3Cl)nc2c1 | 3 | -4 | 9 | -2 | 4 | /
C(=N\n1cnnc1)/c1cccc(OCCOc2ccccc2)c1 | -4 | 12 | -6 | 5 | 2 | /
COc1cccc(C=NNC(=O)c2[nH]c(C)c(C(=O)NN=Cc3cccc(OC)c3O)c2C)c1O | / | / | / | / | / | / | Fam108b inh=95*
Nc1ccc2nc(-c3cccc(-c4nc5ccc(N)cc5[nH]4)c3)[nH]c2c1 | 51* | -10 | 28 | -4 | 25* | 146* | Fam108b inh=90*
On1onc2c3cc(-c4ccccc4)nc3ccc21 | 45* | 3 | 6 | -7 | 27* | 21*
COc1ccc(-c2nn(C)c3sc(C(=O)NCc4ccco4)cc23)cc1OC | -53 | -83 | 13 | -34 | -33 | /
COc1cc(NC(=O)c2cc3ccccc3cc2O)c(OC)cc1Cl | 42* | 1 | 9 | -13 | 30* | 14
CCOc1ccc(NC(=O)Nc2cc(-c3ccccc3)sc2C(=O)OC)cc1 | 34* | 16 | 13 | -11 | 22* | 18
N#Cc1ccccc1Cn1c(=O)n(Cc2ccc(C(=O)NCc3ccco3)cc2)c(=O)c2sccc21 | 2 | 5 | -19 | -3 | -3 | /
C#CCN(Cc1ccccc1)S(=O)(=O)C=C | 3 | 1 | -9 | -3 | / | /
COc1cc(=O)[nH]c(SC(C)C(=O)Nc2ccc3ccccc3c2)n1 (configuration not stated) | -4 | -6 | 1 | -6 | -1 | /
Cc1ccc(S(=O)(=O)CCC(=O)OCC(=O)Nc2ccc(N3CCOCC3)cc2)cc1 | 2 | 5 | -1 | 4 | -2 | /
Cc1ccc(C)c(N2CCN(C(=O)c3ccc(CSc4nc5ccncc5[nH]4)cc3)CC2)c1 | -10 | 0 | -12 | -1 | -4 | /
Cc1ccc2[nH]c(C)c(/C=N/Nc3nc4ccccc4s3)c2c1 | 58* | -4 | 21 | 0 | 27* | 3
O=C(O)CCCN1C(=O)/C(=C/C=C/c2ccco2)SC1=S | -39 | -14 | 12 | -9 | 50* | 11
COc1cc(NC(=O)c2ccccc2)c(OC)cc1NC(=O)CN1C(=O)NC2(CCCCC2C)C1=O (configuration not stated) | 0 | -1 | 5 | 0 | / | /
O=C1N/C(=C\c2ccsc2)C(=O)N1Cc1ccc(F)cc1 | -5 | -2 | -15 | 5 | -2 | /
Cc1cc(NN=Cc2c(O)ccc3ccccc23)nc(-c2ccccc2O)n1 | / | / | / | / | / | / | Fam108b inh=95*
O=C(N/N=C/c1ccc(O)cc1O)c1ccc(CN2C(=O)c3cccc4cccc2c34)cc1 | -36 | -51 | 26 | -38 | 38* | 28*
CC(=O)c1ccc(NC(=O)c2ccc3nc(-c4ccco4)c(-c4ccco4)nc3c2)cc1 | 5 | -9 | 30 | -22 | 40* | 29*
CC(Sc1nnc(NCc2ccccc2)s1)C(=O)Nc1ccc2c(c1)C(=O)c1ccccc1C2=O (configuration not stated) | 22 | 0 | 42 | -16 | 38* | 19*
COc1ccc(-c2ccc3c(c2)S(=O)(=O)c2cccc(C(=O)N4CCN(c5c(Cl)cncc5Cl)CC4)c2C3=O)cc1OC | / | / | 17 | / | / | /
